# Measured values reported in PubChem BioAssay (NCI).
# The panel holds about 83,000 compounds, 20% with a hit somewhere; the sample as a whole holds those more often.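 Treatment: one concentration, 48 hours, 96-well format. Scoring: percent growth, with anything below 10 considered active.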 A number with no mark means an inactive call. Calls of active or inactive are those of the source.
# Test system: IGROV1 ovarian
# Experiment: NCI-60 one-dose screen, 48 h (100 = growth as untreated, 0 = no growth, -100 = all killed)
# Settings: 10 µM
row,SMILES,growth
1,O=C(O)C(SC(C(=O)O)c1ccccc1)c1ccccc1 (centres undefined),115%
2,COc1ccc(-c2nc3ccccn3c2-c2nnc(-c3cc(OC)c(OC)c(OC)c3)o2)cc1,87%
3,N#Cc1c(C#N)c(SSc2c(C#N)c(C#N)c(N)n2-c2ccccc2)n(-c2ccccc2)c1N,94.5%
4,CCN(CC)CCSCCCNc1c2ccc(Cl)cc2nc2ccc(OC)cc12,-18.7% (active)
5,CN1CC[C@@H](c2c(O)cc(O)c3c(=O)cc(-c4ccccc4Cl)oc23)[C@@H](O)C1,-37.1% (active)
6,NC1=NC(=O)C(c2ccccc2)(c2ccccc2)S1,115%
7,CCc1ccc2c(c1)N(CCO)C1=C(C(=O)OC1)C2c1ccccc1 (centres undefined),95.8%
8,Cc1cccc2c(NCCN(C)C)c3cccc(C(=O)NCCN(C)C)c3nc12,-61% (active)
9,CCCN(CCC)CCC(O)c1cc2c(c3ccccc13)CCCC2 (centres undefined),77.8%
10,COc1ccc2c(c1)/C(=C\c1c[nH]c3ccc(OC)cc13)C(=O)N2,41.7%
11,COc1cccc(C2C3=C(COC3=O)N(CCO)c3cc(OC)ccc32)c1 (centres undefined),24.3%
12,C=C(C(=O)c1ccccc1)C(NC(C)(C)C)c1ccccc1 (centres undefined),3.59% (active)
13,CCCC1(CC(=O)O)OCCc2c1[nH]c1ccccc21 (centres undefined),114%
14,CN(C)C(=S)N/N=C\C=N/NC(=S)N(C)C,-59.4% (active)
15,C=C(NC(=O)C(=C)NC(=O)c1csc(C2=NC3c4csc(n4)C4NC(=O)c5csc(n5)C(C(C)(O)C(C)O)NC(=O)C5CSC(=N5)/C(=C/C)NC(=O)C(C(C)O)NC(=O)c5csc(n5)C3(CC2)NC(=O)C(C)NC(=O)C(=C)NC(=O)C(=C)NC(=O)C(C(C)C)NC2C=Cc3c(C(C)O)cc(nc3C2O)C(=O)OC4C)n1)C(N)=O (centres undefined),-18.1% (active)
16,COc1ccc2nc3ccccc3c(NCCNCC(C)O)c2c1 (centres undefined),4.2% (active)
17,CN(C)CCN1C(=O)c2cccc3cc(N)cc(c23)C1=O,-39.9% (active)

row,SMILES,growth
1,COc1ccc(N2C(=O)C3c4[nH]c5ccc(OCc6ccccc6)cc5c4C4CCC(C(C)C)CC4C3C2=O)cc1 (centres undefined),59.6%
2,CC(C)C[C@H](NC(=O)[C@H](Cc1cccc2ccccc12)NS(=O)(=O)c1cccc2cccnc12)B(O)O,-64.7% (active)
3,O=C(CC(C(=O)c1ccccc1)N1CCOCC1)c1ccccc1 (centres undefined),106%
4,NC(=O)SCC(=O)Nc1ccc(S(N)(=O)=O)cc1,112%
5,CCCCN(CCCC)CCCCCCCCC(O)c1cc2ccccc2c2ccccc12 (centres undefined),44.8%
6,O=C(CCCCCCC(=O)Nc1cccnc1)NO,31%
7,COc1ccc2nc3cc(Cl)ccc3c(NCCNCC(C)O)c2c1 (centres undefined),26.2%
8,CCCCCCCCCCCCCCCCCCOCC(COCCOCC[N+]1(CCCCCC(=O)[O-])CCCC1)Oc1ncccn1 (centres undefined),-15.2% (active)
9,CC/C(=N\N=C(/CC)c1ccc(Br)cc1)c1ccc(Br)cc1,79.5%
10,O=C1OCC2=C1C(c1ccc(Cl)c(Cl)c1)c1cc3c(cc1N2CCO)OCCO3 (centres undefined),34.6%
11,COc1cc2nc(Nc3cccc(NC(C)=O)c3)nc(N)c2cc1OC,26.8%
12,Cc1nc2ccc(CN(C)c3ccc(C(=O)N[C@@H](CCC(=O)O)C(=O)O)s3)cc2c(=O)[nH]1,71.8%
13,CCCCCCCCN(CCCCCCCC)CCCCCCCCCN1CCCc2cc(OC)ccc21,101%
14,Nc1ncnc2[nH]c(=O)[nH]c12,113%
15,COc1ccc2c(c1)sc1nc(-c3ccccc3)c(-c3cccnc3)n12,94.7%
16,C=C(Cl)[C@@](Cl)(CBr)CC[C@@H](Br)C(C)(C)Cl,29.6%
17,COC(=O)[C@@H]1[C@H](O)[C@H](C)[C@H](O)[C@@](C)(O)/C=C\C=C(C)C(=O)Nc2c(C)c(OC(C)=O)c3c(c2O)C(=O)C(C)=C2OCOC(=C23)C(C)=C[C@@](C)(O)[C@H](O)[C@@H](C)[C@H]1OC(C)=O,88.4%
